Results reported in PubChem BioAssay.
Activity calls are given as the source filed them.

Columns and labels:
[1] = optical density shifts of acrAB sulA E. coli – strain DRC41, OD650, 48 h, E. coli filamentation inducer project, primary screen (AID 1152); conditions: higher = more signal, called active from +8 up or from −8 down;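 also: E. coli MC1000 strain DRC41 lacking acrAB efflux pump and sulA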
[2] = probe aLefty1 binding on compound microarray – biochemical, small-molecule microarray, 635/667 nm fluorescence, primary screen (AID 1153); conditions: higher = more signal;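 also: score merges spot fluorescence with signal-to-noise ratio from the scanned slide images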
[3] = plasmodial surface anion channel blockers, osmotic lysis – cell-based, P. falciparum Indochina, OD700, 1 h, primary screen (AID 1154); conditions: P. falciparum Indochina infected RBC osmotic lysis, higher = more signal, called active from +8 up or from −8 down
[4] = plasmodial surface anion channel blockers, osmotic lysis – cell-based, P. falciparum Indochina, OD700, 2 h, primary screen (AID 1155);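 also: lysis reports solute entry through the parasite surface anion channel PSAC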; conditions: P. falciparum Indochina infected erythrocytes, higher = more signal, called active from +8 up or from −8 down
[5] = changes in parasitized red cell lysis, either direction – P. falciparum Indochina, OD700, 3 h, PSAC antagonist project, primary screen (AID 1156); conditions: P. falciparum-infected erythrocytes, osmotic lysis, higher = more signal, called active from +8 up or from −8 down
[6] = plasmodial surface anion channel blockers, osmotic lysis – cell-based, P. falciparum Indochina, OD700, 18 h, primary screen (AID 1157); conditions: P. falciparum Indochina infected erythrocytes, osmotic lysis OD700, 18 h; higher = more signal, called active from +8 up or from −8 down
[7] = S6 kinase pathway phospho-S6 level changes – cell-based, A549, cytoblot, luminescence, serum-stimulated, primary screen (AID 1158); conditions: 5 h, higher = more signal;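 also: serum-stimulated A549 lung adenocarcinoma cells; signal is phosphorylated S6 detected by cytoblot immunostaining with HRP secondary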
[8] = biological target: NADPH oxidase 2 (Homo sapiens) (UniProt P04839); test: compounds shifting NOX2 Amplex Red fluorescence – cell-based, HEK293-NOX2, PMA-stimulated, NOX inhibitor project, primary screen (AID 1159); conditions: 45 min, higher = more signal, called active from +8 up or from −8 down; also: test concentration not given here
NADPH oxidase 2 (Homo sapiens), sequence (P04839 whole entry, looked up): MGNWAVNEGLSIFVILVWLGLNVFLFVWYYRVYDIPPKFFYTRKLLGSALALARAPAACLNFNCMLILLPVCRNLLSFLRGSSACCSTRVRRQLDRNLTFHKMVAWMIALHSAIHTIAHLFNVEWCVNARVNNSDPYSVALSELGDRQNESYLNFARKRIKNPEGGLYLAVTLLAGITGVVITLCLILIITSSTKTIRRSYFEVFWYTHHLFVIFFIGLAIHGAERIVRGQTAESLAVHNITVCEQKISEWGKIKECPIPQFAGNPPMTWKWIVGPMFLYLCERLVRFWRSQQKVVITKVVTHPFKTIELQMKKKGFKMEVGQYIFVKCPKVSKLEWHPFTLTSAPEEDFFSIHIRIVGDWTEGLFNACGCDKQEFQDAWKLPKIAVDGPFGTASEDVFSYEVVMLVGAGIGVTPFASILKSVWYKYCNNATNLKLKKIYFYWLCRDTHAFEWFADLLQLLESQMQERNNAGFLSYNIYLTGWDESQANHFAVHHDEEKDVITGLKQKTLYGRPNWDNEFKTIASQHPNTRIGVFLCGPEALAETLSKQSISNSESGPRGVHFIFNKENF

[9] = biological target: NADPH oxidase 4 (Homo sapiens) (UniProt Q9NPH5); test: compounds shifting NOX4 Amplex Red fluorescence – cell-based, HEK293-NOX4, tetracycline-induced, NOX inhibitor project, primary screen (AID 1160); conditions: HEK293-NOX4, Amplex Red H2O2 fluorescence, 45 min; higher = more signal, called active from +8 up or from −8 down
NADPH oxidase 4 (Homo sapiens), sequence (Q9NPH5 whole entry, looked up): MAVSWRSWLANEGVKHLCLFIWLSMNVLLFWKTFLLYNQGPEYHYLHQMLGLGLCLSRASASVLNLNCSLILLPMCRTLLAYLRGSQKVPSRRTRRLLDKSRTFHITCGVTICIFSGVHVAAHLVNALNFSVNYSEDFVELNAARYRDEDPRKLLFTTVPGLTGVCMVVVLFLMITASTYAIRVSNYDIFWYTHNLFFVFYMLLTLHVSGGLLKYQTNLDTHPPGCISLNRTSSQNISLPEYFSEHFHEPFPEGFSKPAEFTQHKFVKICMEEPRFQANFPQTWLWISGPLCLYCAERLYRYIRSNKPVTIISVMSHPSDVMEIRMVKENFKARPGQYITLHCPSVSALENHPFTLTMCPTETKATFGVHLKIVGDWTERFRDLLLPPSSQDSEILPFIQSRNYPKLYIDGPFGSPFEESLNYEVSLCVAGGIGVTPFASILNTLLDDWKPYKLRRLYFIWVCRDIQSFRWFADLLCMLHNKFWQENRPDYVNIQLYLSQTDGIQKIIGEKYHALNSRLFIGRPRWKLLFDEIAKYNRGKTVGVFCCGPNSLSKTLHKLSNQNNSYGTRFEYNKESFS

[10] = biological target: NADPH oxidase 5 (Homo sapiens) (UniProt Q96PH1); test: compounds shifting NOX5 Amplex Red fluorescence – cell-based, HEK293-NOX5, NOX inhibitor project, primary screen (AID 1161); conditions: HEK293-NOX5, ionomycin, 45 min, higher = more signal
NADPH oxidase 5 (Homo sapiens), sequence (Q96PH1 whole entry, looked up): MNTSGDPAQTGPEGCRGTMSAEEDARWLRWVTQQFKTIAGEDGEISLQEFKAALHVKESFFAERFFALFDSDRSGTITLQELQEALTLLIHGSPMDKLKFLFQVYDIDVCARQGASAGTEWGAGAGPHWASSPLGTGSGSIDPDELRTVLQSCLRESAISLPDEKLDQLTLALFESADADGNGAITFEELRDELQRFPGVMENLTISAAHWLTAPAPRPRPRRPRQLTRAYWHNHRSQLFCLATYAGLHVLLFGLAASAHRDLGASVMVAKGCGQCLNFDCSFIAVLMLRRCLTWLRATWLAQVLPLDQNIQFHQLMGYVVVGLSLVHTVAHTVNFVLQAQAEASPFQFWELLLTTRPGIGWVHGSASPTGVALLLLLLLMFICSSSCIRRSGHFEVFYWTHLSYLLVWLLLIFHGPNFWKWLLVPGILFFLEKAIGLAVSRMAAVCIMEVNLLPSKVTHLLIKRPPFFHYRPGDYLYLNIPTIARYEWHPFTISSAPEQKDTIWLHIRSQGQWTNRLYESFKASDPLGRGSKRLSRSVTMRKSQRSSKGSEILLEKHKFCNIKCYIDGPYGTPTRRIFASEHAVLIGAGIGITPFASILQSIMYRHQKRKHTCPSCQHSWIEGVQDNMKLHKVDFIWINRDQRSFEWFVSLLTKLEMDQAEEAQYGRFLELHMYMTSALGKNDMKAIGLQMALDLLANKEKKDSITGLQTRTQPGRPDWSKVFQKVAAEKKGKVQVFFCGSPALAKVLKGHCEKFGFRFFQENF

[11] = compound effects on lung adenocarcinoma cell viability – A549, calcein-AM fluorescence, 48 h, basal, profiling panel (AID 1162); conditions: higher = more signal; also: test concentration not given here
[12] = compound effects on differentiated 3T3-L1 adipocyte viability – cell-based, 3T3-L1 adipocytes, calcein-AM fluorescence, 48 h, basal, profiling panel (AID 1163); conditions: 3T3-L1 adipocytes viability, higher = more signal; also: test concentration not given here
[13] = compound effects on hepatocellular carcinoma cell viability – HepG2, calcein-AM fluorescence, 48 h, basal, profiling panel (AID 1164); conditions: higher = more signal; also: test concentration not given here
[14] = compound effects on multiple myeloma cell viability – MM1S, calcein-AM fluorescence, 48 h, basal, profiling panel (AID 1165); conditions: higher = more signal; also: test concentration not given here
[15] = calcein-AM signal in unstimulated myeloma cells – cell-based, calcein-AM fluorescence, 48 h, PK04 Diversity Set, profiling panel (AID 1166); conditions: RPMI8226 myeloma viability, higher = more signal;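 also: cells grown under basal conditions without added stimulus; test concentration not given here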
[16] = JC-1 mitochondrial signal, unstimulated HepG2 cells – cell-based, JC-1 fluorescence, 24 h, 100 nL compound, profiling panel (AID 1167); conditions: HepG2 mitochondrial potential, higher = more signal; also: test concentration not given here
[17] = JC-1 mitochondrial signal, unstimulated adipocytes – cell-based, JC-1 fluorescence, 3T3-L1 adipocytes, 24 h, 100 nL compound, profiling panel (AID 1168); conditions: JC-1 mitochondrial fluorescence, higher = more signal, called active from +8 up or from −8 down; also: test concentration not given here
[18] = JC-1 mitochondrial signal, unstimulated myeloma cells – cell-based, JC-1 fluorescence, RPMI8226, 24 h, 100 nL compound, profiling panel (AID 1169); conditions: JC-1 mitochondrial potential fluorescence, higher = more signal; also: test concentration not given here
[19] = JC-1 mitochondrial signal, unstimulated MM1S myeloma – cell-based, JC-1 fluorescence, 24 h, 100 nL compound, profiling panel (AID 1170); conditions: MM1S mitochondrial potential, higher = more signal; also: test concentration not given here
[20] = resazurin metabolic signal in A549 cells – cell-based, resazurin fluorescence, 24 h, PK04 Diversity Set, profiling panel (AID 1171); conditions: A549 viability, higher = more signal, called active from +8 up or from −8 down; also: test concentration not given here

SMILES | z-score [1] | composite z-score [2] | z-score [3] | z-score [4] | z-score [5] | z-score [6] | z-score [7] | z-score [8] | z-score [9] | z-score [10] | z-score [11] | z-score [12] | z-score [13] | z-score [14] | z-score [15] | z-score [16] | z-score [17] | z-score [18] | z-score [19] | z-score [20]
COC(=O)[C@@]1(Cc2ccccc2)[C@@H]2[C@@H](CC(=O)[C@H]2CC(=O)C(=O)N(C)C)CN1C(=O)c1ccccc1 | -0.655 (inactive) | 0.0811 | 2.19 (inactive) | 0.543 (inactive) | 0.0132 (inactive) | 0.738 (inactive) | -0.268 | 0.984 (inactive) | 0.766 (inactive) | -0.461 | 0.258 | -0.103 | 0.0925 | -0.822 | 0.397 | 1.23 | -0.239 (inactive) | 0.209 | -1.31 | -0.658 (inactive)
CC(C)C[C@H]1NC(=O)[C@@H](C)NC(=O)[C@@]23C(=O)N[C@@H](Cc4ccccc4)C2[C@H](C)[C@@]2(C)O[C@H]2C3/C=C/C/C=C\CNC1=O (stereo not given in full) | -0.743 (inactive) | -0.431 | 0.522 (inactive) | -0.437 (inactive) | -0.435 (inactive) | -0.111 (inactive) | -0.175 | -0.115 (inactive) | 1.11 (inactive) | 0.407 | 0.65 | 0.305 | -0.363 | -0.256 | -0.64 | -0.553 | 0.023 (inactive) | 0.471 | 0.191 | -0.0639 (inactive)
CCC(CC)C(O)C1C=CC2C(=O)N(C)C(=O)C2N1N1CCCCC1 (stereo not given) | -1.65 (inactive) | 0.361 | 1.41 (inactive) | 0.787 (inactive) | 0.156 (inactive) | 0.729 (inactive) | -1.17 | -0.893 (inactive) | -1.17 (inactive) | -1.35 | -0.0236 | -0.505 | -0.502 | -0.651 | -0.521 | -1.34 | -0.115 (inactive) | 0.153 | -0.557 | 0.0051 (inactive)
Cc1ccc(S[C@]2(C(=O)NCCCN(C)C)CC(=O)N(Cc3ccccc3Cl)[C@@H]2c2ccc(CO)cc2I)cc1 | 1.02 (inactive) | -0.0573 | 4.18 (inactive) | 0.987 (inactive) | 0.524 (inactive) | 0.498 (inactive) | -0.344 | 0.255 (inactive) | -1.15 (inactive) | 1.78 | 0.171 | 0.908 | -0.696 | -2.41 | -3.15 | 1.25 | 0.722 (inactive) | -0.351 | -0.984 | 0.515 (inactive)
O=C1N(Cc2ccccc2)c2ccccc2[C@H]2OC(c3ccc(OCCCO)cc3)=N[C@@]12Cc1ccccc1 | -0.456 (inactive) | 0.31 | 28.7 (active) | 25.3 (active) | 3.25 (inactive) | 2.26 (inactive) | 0.381 | -1.32 (inactive) | -0.641 (inactive) | -1.68 | -1.22 | 1.93 | -1.78 | -2.75 | -4.59 | -0.67 | 1.56 (inactive) | -1.26 | -1.66 | -2.1 (inactive)
CC(C)(C)N1CC=CC23O[C@@H]4/C=C\CCCOC(=O)C4[C@H]2C(=O)N(CCCCCCO)[C@@H]3C1=O (stereo not given in full) | 1.88 (inactive) | 0.0903 | 1.64 (inactive) | -0.353 (inactive) | 0.703 (inactive) | -0.331 (inactive) | 1.97 | 0.834 (inactive) | -0.0239 (inactive) | 2.04 | 0.0079 | 0.164 | 0.797 | 1.83 | -0.0296 | 1.17 | 1.04 (inactive) | 0.116 | -0.892 | 0.204 (inactive)
C=CC[C@@]1(C(=O)O)N=C(c2ccc(OCCCO)cc2)O[C@@H]1c1ccccc1CN=[N+]=[N-] | 0.578 (inactive) | -0.335 | 25.8 (active) | 16.5 (active) | 1.15 (inactive) | 1.71 (inactive) | 0.842 | -0.235 (inactive) | 1.24 (inactive) | 0.186 | -0.473 | 0.891 | 0.545 | 0.15 | 0.0466 | 0.171 | -0.164 (inactive) | -0.973 | -1.54 | 0.611 (inactive)
CC(C)CNC(=O)[C@@H]1c2ccccc2C(=O)N(Cc2ccccc2Cl)[C@H]1c1ccc(CO)cc1 | 0.244 (inactive) | -0.133 | 2.54 (inactive) | 0.526 (inactive) | 0.531 (inactive) | 0.181 (inactive) | 0.279 | -0.451 (inactive) | 0.16 (inactive) | -1.75 | -0.103 | 0.187 | -0.228 | -0.242 | -0.183 | 1.01 | -0.0284 (inactive) | 0.13 | 0.438 | 0.914 (inactive)
CN1C(=O)C2C=CC(C(O)c3ccc(-c4ccccc4)s3)N(Nc3ccccc3)C2C1=O (stereo not given) | -1.06 (inactive) | 0.612 | 2.55 (inactive) | 1.05 (inactive) | 0.156 (inactive) | 1.29 (inactive) | -0.857 | -1.21 (inactive) | -4.15 (inactive) | -1.81 | -0.485 | -1.2 | -0.99 | -0.467 | -1.64 | -1.44 | -0.896 (inactive) | -0.364 | -0.138 | -0.086 (inactive)
